# Sampled rows, rich in hits. Any-hit rate of the full collection: about 1.4%.
# VACV Venus inh: inhibitors of vaccinia virus (Venus reporter); Vaccinia virus Venus reporter expression, fluorescence; Potency, µM (titrated, usually from 36.5 µM), without a hit: at the top dose activity change, negative = inhibition, hits mostly inhibitors; 330,000 tested, 0.46% active; calls by dose curve; tested in A549 cells; further: on the % scale 0 is the no-effect control and ±100 the full control effect; nearly all actives have a fitted effect of over 30% in size
# AmpC inh no detg: AmpC beta-lactamase inhibition without detergent; P00811; AmpC nitrocefin hydrolysis, absorbance 480 nm, 0.0001% Triton; Potency, µM (titrated, usually from 57.1 µM), for inactives: at the top dose activity change, negative = inhibition, most hits filed as inhibitors; 330,000 tested, 0.52% active;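 further: plate controls were no compound for no effect and no enzyme for full effect; nearly all actives have a fitted effect of over 20% in size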
# Target sequence (P00811 whole entry, looked up): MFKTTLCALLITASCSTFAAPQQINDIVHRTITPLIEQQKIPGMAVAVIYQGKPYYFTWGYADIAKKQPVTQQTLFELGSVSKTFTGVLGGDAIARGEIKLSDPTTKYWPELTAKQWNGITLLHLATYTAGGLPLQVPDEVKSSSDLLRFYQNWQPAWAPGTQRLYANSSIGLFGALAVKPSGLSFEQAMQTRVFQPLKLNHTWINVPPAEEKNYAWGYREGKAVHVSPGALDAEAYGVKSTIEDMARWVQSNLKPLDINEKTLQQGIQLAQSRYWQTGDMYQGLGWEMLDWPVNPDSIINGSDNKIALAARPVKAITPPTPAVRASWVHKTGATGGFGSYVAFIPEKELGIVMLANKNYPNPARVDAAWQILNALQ
#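 AmpC (5.3 nM in the dispensed reagent) in 20 mM phosphate pH 7.0 with 0.01% (detergent screen) or 0.0001% Triton X-100 was preincubated with compounds for 15 min at room temperature. Nitrocefin was then added from an 800 uM solution, and hydrolysis was followed at 480 nm.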
# AmpC detergent: blocks E. coli AmpC beta-lactamase in detergent assay; Potency, µM (highest dose often 114 µM), without a hit: at the top dose activity change, negative = inhibition, hits mostly inhibitors; AmpC hydrolysis of nitrocefin, absorbance 480 nm, 0.01% Triton; AID 485294; P00811; 370,000 tested, 0.041% active;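 further: 0% = no-compound wells and -100% = no-enzyme wells; nearly all actives have a fitted effect of over 25% in size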
#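 AmpC (5.3 nM in the dispensed reagent) in 20 mM phosphate pH 7.0 with 0.01% (detergent screen) or 0.0001% Triton X-100 was preincubated with compounds for 15 min at room temperature. Nitrocefin was then added from an 800 uM solution, and hydrolysis was followed at 480 nm.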
# Vaccinia mCherry: inhibitors of vaccinia virus infection (mCherry reporter signal). Vaccinia virus mCherry reporter infection, fluorescence. Potency, µM (top dose mostly 36.5 µM), for inactives: at the highest dose activity change, negative = inhibition, most hits filed as inhibitors. 310,000 tested, 0.63% active. AID 720579; calls by dose curve; tested in A549 cells; further: on the % scale 0 is the no-effect control and ±100 the full control effect; nearly all actives have a fitted effect of over 35% in size
# AMA1-RON2 inh: disrupts binding of P. falciparum AMA1 to RON2; 360,000 tested, 0.2% active; Potency, µM (doses to about 58.2 µM), inactives show at the top dose activity change, negative = inhibition, actives largely listed as inhibitors; AlphaScreen AMA1-biotinylated RON2 peptide binding; AID 720542;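 further: 0% = vehicle wells and -100% = peptide control; nearly all actives have a fitted effect of over 45% in size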
#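 AMA1 (3D7) with his tag at 25 nM final met compounds first, then biotinylated RON2 peptide at 25 nM; detection used donor plus acceptor beads, 10 µg/mL apiece, read by AlphaScreen after 30 min at room temperature.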
# SARS PLP yeast: SARS-CoV PLP inhibition in yeast; AID 485353; Potency, µM (titrated, usually from 32.9 µM), for inactives: at the highest dose activity, positive = growth rescue, hits mostly activators; 330,000 tested, 0.19% active; S. cerevisiae expressing SARS-CoV PLpro, growth rescue; calls by dose curve; further: 0% is about no effect; nearly all actives have a fitted effect of over 55% in size
# An asterisk follows results filed as active; i = inactive; u = inconclusive; x = not tested or not shown; [ ] = another dose, or the depositor's remark. Unless noted, the call rests on the fitted dose curve; in most records, active means well fitted curve in the direction sought with a large enough effect; inconclusive means small, poorly fitted or top-dose-only effect, or another doubt; inactive means no such curve, though single readings can be large; an effect the other way counts as inactive or inconclusive. Potency means the concentration at half of the fitted maximal effect.
SMILES,VACV Venus inh,AmpC inh no detg,AmpC detergent,Vaccinia mCherry,AMA1-RON2 inh,SARS PLP yeast
COc1ccc(/C=C/c2nnc(NC(=O)COc3ccc(Cl)cc3)s2)cc1,-8%,x,x,11%,x,x
CCOC(=O)c1cccc(NC(=O)CCc2c(C)nn(-c3ccc(N4CCCCC4)nn3)c2C)c1,-11%,x,-7%,-6%,x,x
Cc1ccccc1-n1c(=O)c2c3c(sc2n2cnnc12)CCCC3,5%,x,17%,-10%,x,x
Nc1c(Cl)ncnc1N/N=C/c1ccccn1,u,-5%,u,2.2µM*,-22%,x
Cn1nc(C(=O)Nc2ccc(Cl)cc2)cc1C(=O)Nc1ccc(Cl)cc1,x,-2%,u,x,3%,1%
Cc1nc(NCc2c(C)nn(C)c2Cl)sc1-c1ccn(CC2COc3ccccc3O2)n1 (stereo not drawn),-13%,x,x,-24%,x,x
CC(C)(C)CC(C)(C)N=C1Nc2ccc([N+](=O)[O-])cc2N[C@]12C[C@H]1CCCC(=O)N3CC[C@@H](C2)[C@@H]13,-9%,x,x,i,x,x
CC(C)(C)n1nnnc1C(c1cccs1)N(Cc1ccc(Cl)cc1)CC1CCCO1 (stereo not drawn),u,x,0%,11µM*,15%,x
O=C1CCN(Cc2cccn2-c2ccccn2)CCN1Cc1ccccc1C(F)(F)F,11%,x,x,-14%,x,x
Cc1[nH]n2c(=O)cc(C(C)(C)C)nc2c1-c1ccccc1,u,-22%,2%,10µM*,104%,1%
O=C(Oc1ccccc1)c1cccnc1Oc1ccccc1,x,-40%,40µM*,x,16%,-1%
CC1(C)C(/C=C/C=C/C=C/C=C2\N(CCCCS(=O)(=O)O)c3ccc4ccccc4c3C2(C)C)=[N+](CCCCS(=O)(=O)[O-])c2ccc3ccccc3c21,1%,x,x,-3%,8.9µM*,x
c1ccc(CN2CCC(Nc3nc(-c4cccnc4)nc4ccccc34)CC2)cc1,13µM*,7%,-4%,u,u,-6%
COC(=O)c1cccc(Cn2c(Cl)c(/C=N/Nc3ccccc3C)sc2=O)c1,-1%,32µM*,2%,-23%,u,-16%
O=C(NC(Cc1ccccc1)C(=O)O)/C(=C/c1ccccc1)NC(=O)c1ccccc1 (stereo not drawn),-6%,-20%,-14%,-12%,2%,21%
Cn1nccc1C(=O)NCC1CCC2(CCN(Cc3cccc4ncccc34)CC2)O1 (stereo not drawn),1%,x,x,-4%,x,x
COc1ccc(/C=C/C(=O)NC(=S)NNC(=O)[C@H]2C[C@@H]2c2ccccc2)cc1OC,-17%,7.1µM*,-3%,u,130%,2%
O=C(O)c1ccccc1-c1ccc(/C=c2\sc3nc4cc(Br)cnc4n3c2=O)o1,-1%,-38%,0%,-12%,11µM*,6%
COc1ccc(C(=O)Nc2ccccc2-c2nc3ccccc3s2)c(OC)c1,-20%,x,5%,-17%,x,x
CC(=O)OCCNc1cc(N2CCN(C)CC2)c2noc3c2c1C(=O)c1ccccc1-3,210%,110%,u,10%,u,-35%
CC(C)CNS(=O)(=O)c1ccc(CCC(=O)N2CCOCC2)cc1,-5%,0.22µM*,4%,-14%,-10%,2%
O=C1CCCc2c1[nH]c1c(Br)cccc21,11µM*,-8%,-13%,x,2%,-1%
COc1cc2cncnc2cc1OCCCCC(N)=O,-18%,x,x,-7%,x,x
Nc1nc(-c2ccccc2)c(N=Nc2cccc3ccccc23)s1,u,-22%,-3%,u,16µM*,-65%
CC(Sc1ncnc2c1cnn2-c1ccccc1)C(=O)NCC1CCCO1 (stereo not drawn),x,53%,2%,x,3%,-11%
SMILES,VACV Venus inh,AmpC inh no detg,AmpC detergent,Vaccinia mCherry,AMA1-RON2 inh,SARS PLP yeast
CCOc1ccc(N(CC)C(=O)COc2cc(=O)n(C)c3ccccc23)cc1,x,25µM*,u,x,-8%,3%
CCC(C)[C@@H](NC(=O)OC(C)(C)C)c1nnc(S(=O)(=O)Cc2cccc(C)c2)o1 (stereo partly drawn),u,14µM*,18µM*,x,5%,-13%
CCOC(=O)N1CCN(c2ncnc3c2cnn3-c2ccc(Cl)cc2)CC1,x,6.3µM*,-2%,x,x,6%
COc1ccc(N2CCN(CC(O)COc3cc(C)ccc3C)CC2)cc1 (stereo not drawn),x,57%,3%,x,-19%,0%
O=C1N[C@@H](Cc2ccccc2)C(=O)N2CCC[C@@H]12,-6%,-16%,u,i,-13%,1%
N#C/C(=C/c1ccc(Sc2nc3ccccc3[nH]2)o1)c1cccc(Br)c1,u,-54%,-3%,20µM*,8%,-2%
COc1cc(-c2nnc(NC(=O)CS(=O)(=O)c3ccc(F)cc3)o2)cc(OC)c1OC,2%,-21%,0%,-5%,36%,2%
CCC(=O)NCCn1ccc2ccccc21,16%,-14%,-17%,-21%,-8%,-1%
Cc1nn(C)cc1C(=O)Nc1cc(Oc2ccc(Cl)cc2)cc([N+](=O)[O-])c1,x,-19%,-12%,x,-6%,-4%
Cc1c(C(=O)N(CCO)C(C)C)cnn1-c1ncc2c(n1)-c1ccccc1CCC2,-8%,x,x,-1%,x,x
Cc1nnc(N/N=C\c2ccc(-c3ccccc3[N+](=O)[O-])o2)n1N,22µM*,-26%,-5%,u,-13%,-1%
CCN(CC)S(=O)(=O)c1cc([N+](=O)[O-])ccc1NNC(=O)Nc1ccc(Cl)c(Cl)c1,16µM*,-46%,-12%,u,-7%,3%
COc1cc2nc(N3CCCCC3)nc(NC3CCN(Cc4ccccc4)CC3)c2cc1OC,-28%,x,x,-7%,x,x
S=c1[nH]nc(-c2cccs2)n1/N=C/c1cn(-c2ccccc2)nc1-c1ccccc1,-16%,4µM*,-6%,-22%,58%,2%
CCCc1ccc(OCC(=O)Nc2sc3c(c2C(=O)OCC)CCC(C(C)(C)C)C3)cc1 (stereo not drawn),-2%,x,1%,-6%,x,x
Cn1c(=O)c(C(=O)CCl)c(N)n(Cc2ccccc2)c1=O,13µM*,-1%,-15%,u,9%,-22%
COc1ccc(Cl)cc1NC(=O)COC(=O)c1cc(NS(=O)(=O)c2cccs2)ccc1O,-8%,20µM*,-12%,-18%,10%,0%
